Test results reported in PubChem BioAssay (NCI).
About 79,000 compounds went through this panel and 15% of them were active in at least one assay; those are over-represented in the sample as a whole. Unmarked numbers belong to inactive results. Active and inactive are the calls of the source. No stated cut-off is given here; in the data, active means growth inhibition above about 70%; inactive means the rest.

How the values were obtained:
[1] = NCI Yeast Anticancer Drug Screen. Data for the rad50 strain (AID 155);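 further: 0% = growth of vehicle-only cultures of the same strain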; conditions: S. cerevisiae rad50 strain growth inhibition, active compounds read high
Method in brief: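 Vehicle-treated cultures provide the reference for the growth inhibition reported for compound-exposed, repair-deficient yeast.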

[2] = NCI Yeast Anticancer Drug Screen. Data for the mec2-1 strain (AID 157); conditions: S. cerevisiae mec2-1 strain, active compounds read high
Method in brief: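 Compounds were applied to mec2-1 yeast cells. Their growth was then compared with that of vehicle-treated cultures to give growth inhibition.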

[3] = NCI Yeast Anticancer Drug Screen. Data for the sgs1 mgt1 strain (AID 161);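 further: 0% = growth of cultures given vehicle only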; conditions: S. cerevisiae sgs1 mgt1 strain, active compounds read high
Method in brief: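 Percent growth inhibition was derived by comparing compound-exposed mutant yeast with vehicle-exposed cultures. The strain carries alterations in DNA damage repair.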

[4] = NCI Yeast Anticancer Drug Screen. Data for the cln2 rad14 strain (AID 165);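 further: 0% = growth equal to vehicle treated cultures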; conditions: S. cerevisiae cln2 rad14 strain, active compounds read high
Method in brief: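 Strain: cln2 rad14 yeast, altered in cell cycle control and DNA damage repair. Read-out: growth inhibition vs vehicle.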

[5] = NCI Yeast Anticancer Drug Screen. Data for the bub3 strain (AID 167); conditions: S. cerevisiae bub3 mutant strain, active compounds read high
Method in brief: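 Mutant yeast screening strain plus compound; vehicle-treated cultures serve as the 0% inhibition reference.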

[6] = NCI Yeast Anticancer Drug Screen. Data for the mlh1 rad18 strain (AID 175); conditions: S. cerevisiae mlh1 rad18 strain growth inhibition, active compounds read high
Method in brief: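 A repair-deficient yeast strain is exposed to test compound, and growth is scored relative to vehicle-treated controls.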

[7] = at 5.0 µM (retest, dose inferred, filed as 0.5)
[8] = at 50.0 µM (retest, dose inferred, filed as 5.0)

SMILES	growth inhibition [1, 7]	growth inhibition [1, 8]	growth inhibition ([1]; at 50.0 µM)	growth inhibition [2, 7]	growth inhibition [2, 8]	growth inhibition ([2]; at 50.0 µM)	growth inhibition [3, 7]	growth inhibition [3, 8]	growth inhibition ([3]; at 50.0 µM)	growth inhibition [4, 7]	growth inhibition [4, 8]	growth inhibition ([4]; at 50.0 µM)	growth inhibition [5, 7]	growth inhibition [5, 8]	growth inhibition ([5]; at 50.0 µM)	growth inhibition [6, 7]	growth inhibition [6, 8]	growth inhibition ([6]; at 50.0 µM)
COC(=O)C(=O)CC(=O)c1cccc(Cl)c1	16%	99% (active)	74.5% (active)	18%	100% (active)	77% (active)	18%	99% (active)	64.2%	6%	99% (active)	21.8%	13%	99% (active)	82.7% (active)	12%	99% (active)	74.7% (active)
CCN(CC)CCNC(=O)c1ccc(N=Cc2cc(Cl)cc(Cl)c2O)cc1	48%	49%	81.2% (active)	32%	48%	91% (active)	49%	97% (active)	88.8% (active)	24%	99% (active)	84.8% (active)	88% (active)	97% (active)	89.2% (active)	46%	39%	85.7% (active)
O=C(O)/C=C/C(=O)Nc1cccc2ccccc12	40%	40%	6.35%	44%	49%	35.9%	21%	100% (active)	55.5%	39%	100% (active)	2.25%	64%	100% (active)	55%	26%	44%	16.8%
O=C(NC1(OC(=O)c2ccc(Cl)cc2)CC1)c1ccc(Cl)cc1	6%	97% (active)	97.8% (active)	14%	98% (active)	97.9% (active)	15%	91% (active)	95.5% (active)	25%	97% (active)	97.5% (active)	-8%	98% (active)	97.1% (active)	24%	97% (active)	96.8% (active)
CC(C)(C)OC(=O)CSC#N	11%	93% (active)	67.3%	16%	95% (active)	66.2%	9%	96% (active)	90.5% (active)	8%	39%	3.75%	12%	94% (active)	69.2%	15%	92% (active)	55.5%
CC(=O)NNc1nc(C)c(C(=O)NNC(=O)C(=O)Nc2ccc(Cl)c([N+](=O)[O-])c2)s1	34%	34%	70.6% (active)	19%	19%	20.9%	32%	32%	69.2%	18%	18%	51.6%	19%	19%	55.9%	20%	20%	50.4%
CCCC1(C)C(C#N)(C#N)C1(C#N)C#N	98% (active)	98% (active)	98.5% (active)	96% (active)	99% (active)	99.3% (active)	98% (active)	99% (active)	99.3% (active)	99% (active)	99% (active)	99.1% (active)	99% (active)	99% (active)	99% (active)	99% (active)	99% (active)	99.2% (active)
O=C(OCc1ccccc1)C(O)c1ccccc1 (stereo not given)	-2%	16%	24.1%	2%	6%	-7.1%	-1%	3%	-14.7%	-4%	1%	41.1%	-3%	-2%	18.4%	-1%	10%	16.2%
CCCCNCCC1(c2ccccc2)C(=O)Oc2ccccc21 (stereo not given)	-5%	14%	63.2%	-4%	18%	57.5%	-5%	35%	59.9%	0%	-17%	46.2%	-5%	-12%	-9.45%	-7%	10%	53%
CCCCCCCCCCCCOc1c(Cl)cc(Cl)c(Cl)c1Cc1c(O)c(Cl)cc(Cl)c1Cl	1%	86% (active)	97.5% (active)	0%	92% (active)	98.5% (active)	2%	72% (active)	98.3% (active)	-2%	87% (active)	97.2% (active)	0%	89% (active)	96.4% (active)	2%	87% (active)	97.7% (active)
